Screening data from PubChem.
Rows were chosen to be rich in hits. Some 2.9% of all compounds tested hit in one or more screens of this group.
proKLK7 act – activators of human kallikrein-7 zymogen; purified proKLK7, EDANS-DABCYL substrate fluorescence; 100% is mature enzyme control, 0% vehicle; activation, % at 7 µM; P49862; 370,000 compounds, 0.9% hits;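 active means activation above the mean of all tested compounds plus 3 SD, computed per campaign excluding outliers beyond control limits, cut at about 13% in these data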
PLCg1 inh – inhibitors of human phospholipase C gamma1; P19174; purified PLC-gamma1, fluorogenic substrate, fluorescence; inhibition, % at 12.2 µM; 370,000 compounds, 0.84% hits; AID 720700; in the data active means inhibition above about 9.5%
PLC-beta3 inh – PLC-beta3 (human) inhibition, primary screen | Q01970 | Purified PLC-beta3, fluorogenic substrate, fluorescence | inhibition, % at 12.2 µM | 370,000 compounds, 0.18% hits; in the data active means inhibition above about 11%;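 further: 0% = median of compound wells on plate and 100% = full blocker control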
ADAM17 inh – inhibits human ADAM17; AID 720648; P78536; recombinant ADAM17, EDANS/DABCYL FRET peptide cleavage; inhibition, % at 6.95 µM; 370,000 compounds, 0.83% hits;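 active means inhibition above the mean of compounds lying between control limits plus 3 SD, set per campaign, cut at about 8.5% in these data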;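 further: 0% = DMSO-only wells as the low control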
ADAM10 inh – ADAM10 inhibition, QFRET primary screen; O14672; recombinant ADAM10, EDANS/DABCYL FRET peptide cleavage, 3 h; inhibition, % at 7 µM; 370,000 compounds, 0.62% hits;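 active means inhibition above a per-campaign cutoff equal to the mean of compounds falling between control-based bounds plus 3 SD, cut at about 20% in these data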;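 further: 0% = DMSO wells while the 100% control is not disclosed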
Target sequence (O14672 214-748 limits assumed): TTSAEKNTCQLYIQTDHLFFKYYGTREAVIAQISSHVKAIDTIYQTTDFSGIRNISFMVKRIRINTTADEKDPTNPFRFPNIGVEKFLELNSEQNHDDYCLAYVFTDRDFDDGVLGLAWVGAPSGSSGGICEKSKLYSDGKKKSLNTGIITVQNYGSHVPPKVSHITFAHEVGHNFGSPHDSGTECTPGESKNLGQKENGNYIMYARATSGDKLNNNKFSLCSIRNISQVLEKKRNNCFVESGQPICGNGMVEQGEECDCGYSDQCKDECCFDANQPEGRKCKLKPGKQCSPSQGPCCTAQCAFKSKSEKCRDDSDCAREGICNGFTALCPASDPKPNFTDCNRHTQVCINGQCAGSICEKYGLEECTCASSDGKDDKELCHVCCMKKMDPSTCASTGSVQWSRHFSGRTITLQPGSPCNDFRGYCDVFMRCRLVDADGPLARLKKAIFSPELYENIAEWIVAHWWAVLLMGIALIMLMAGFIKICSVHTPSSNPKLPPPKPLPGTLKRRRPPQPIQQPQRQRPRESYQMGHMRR
proKLK7 act conf – confirmation of human kallikrein-7 zymogen activators; AID 686949; 3,200 compounds, 68% hits; activation, % at 7 µM; purified proKLK7, EDANS-DABCYL substrate fluorescence; scaled: vehicle 0, mature enzyme 100; shares compounds with proKLK7 act;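 active means activation, as change over the incubation, above the mean of all tested compounds plus 3 SD, cut at about 13% in these data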
EDANS interfere – counter-screen for kallikrein-7 activators: EDANS-DABCYL optical interference | shares compounds with proKLK7 act | activation, % at 7 µM | 3,200 compounds, 80% hits | AID 686952 | EDANS-DABCYL substrate fluorescence interference, no enzyme, 4 h; solvent 0%, active enzyme control 100%;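 active means activation above the all-compound mean plus 3 SD, ignoring values outside control-based bounds, cut at about 4.8% in these data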;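 further: value is the 4 h activation minus the activation read at time zero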
EDANS interf – counter-screen for kallikrein-7 activators: EDANS-DABCYL interference, dose response | shares compounds with proKLK7 act | EDANS-DABCYL peptide fluorescence interference, no enzyme | EC50, µM | 250 compounds, 20% hits | AID 720493;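 active means compounds that raise the fluorescence signal in this interference counterscreen, with EC50 at or below 10 µM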;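 further: intact quenched peptide substrate alone read at 355 nm excitation and 520 nm emission; signal is fluorescence gain from T0 to T4 after four hours at room temperature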
The depositor's hits bear a star; i = inactive; . = no result shown.

SMILES	proKLK7 act	PLCg1 inh	PLC-beta3 inh	ADAM17 inh	ADAM10 inh	proKLK7 act conf	EDANS interfere	others
CC(C)(C)C(=O)N1CCN(c2ccc([N+](=O)[O-])c(NCc3cccnc3)c2)CC1	0	6	4	1	9	.	.
COc1ccc(NC(=O)N(C)[C@H]2C[C@H]3c4[nH]c5ccccc5c4CCN3C(=O)[C@H]2CO)cc1	24*	-268	-337	-234	i	3	3
COc1ccc(/C=N/Nc2nc(Nc3ccccc3)nc(N3CCCCC3)n2)cc1OC	-1	-1	2	5	7	.	.
COc1ccc(OC)c(/C=C/C(=O)NCCc2nc3ccccc3[nH]2)c1	49*	i	i	-363	i	37*	-31	EDANS interf=>69
CCCC[n+]1c2ccccc2cc2ccccc21	65*	-89	-127	-244	i	70*	74*
Nc1nonc1OCCOCCOCCOc1nonc1N	0	0	2	-3	3	.	.
COc1cc2c(cc1OC)C(C1C(=O)CC(C)(C)CC1=O)N(C(=O)CCl)CC2 (stereo not given)	124*	i	i	-153	-460	12	15*
C[C@@H]1CN([C@@H](C)CO)C(=O)CCCn2cc(nn2)CO[C@H]1CN(C)C(=O)c1ccc(N2CCN(C)CC2)cc1	-1	0	-1	-5	-13	.	.
Cc1cc(C(=O)CN2C(=O)C(=O)N(C3CCCC3)C2=O)c(C)n1CCc1ccc(F)cc1	1	-5	-4	1	6	.	.
COc1ccc2ccc3cccc[n+]3c2c1	21*	-175	-245	-500	i	18*	19*
CCCCCN1CCCCC(NC(=O)CSc2ccccc2)C1=O (stereo not given)	0	0	2	1	2	.	.
Cc1oc2cc(O)ccc2c(=O)c1Oc1ccccc1	54*	i	i	i	i	74*	75*
O=C(NCc1ccc2c(c1)OCO2)c1n[nH]c(=O)c2ccccc12	0	2	1	-3	3	.	.
COc1cc(NC(=O)COc2ccccc2Cl)ccc1NC(=O)c1cccs1	63*	-100	-182	-103	-224	15*	8.8*	EDANS interf=8.6*
CCN(CC)C(=O)c1ccc2c(c1)nnn2C	16*	-1	1	-3	-4	0	0
N=c1c(C(=O)NCc2ccco2)cc2c(=O)n3ccccc3nc2n1CCc1ccccc1	16*	-325	-389	i	i	11	2
O=C(COC(=O)c1cccnc1Cl)Nc1ccc(N2CCOCC2)cc1	0	-1	4	-6	-12	.	.
O=C(Nc1ccc(S(=O)(=O)Nc2cnc3ccccc3n2)cc1)c1cccc(OC(F)F)c1	0	-17	-30	-15	-39	.	.
CC1COc2c(N3CCN(C)CC3)c(F)cc3c(=O)c(C(=O)O)cn1c23 (stereo not given)	160*	i	i	i	i	32*	34*
O=[N+]([O-])c1ccc(Nc2nc(NC3CCCCC3)nc(N3CCCC3)n2)cc1	0	2	0	-3	-2	.	.
CC1(C)C2CCC1(C)C(OC(=O)C[n+]1ccccc1N)C2 (stereo not given)	52*	-17	-36	-62	-200	99*	100*
Cn1cccc1C(=O)NC(=O)COC(=O)CC12CC3CC(CC(Br)(C3)C1)C2	0	-9	-9	-2	-5	.	.
COC(=O)[C@]12C[C@H](CC(=O)NCCCN3CCCC3=O)C(=O)N(Cc3ccco3)C1=C[C@H](C(C)C)O[C@@H]2C1CC1	0	-1	0	-6	-13	.	.
COCC(=O)N(C)[C@H]1C[C@H]2c3[nH]c4c(-c5ccc6c(c5)OCO6)cccc4c3CCN2C(=O)[C@H]1[C@H](C)O	1	-10	-15	-10	-15	.	.
CS(=O)(=O)N(CC(=O)Nc1ccc2c(c1)OCCO2)Cc1ccc(Cl)cc1	0	3	-1	4	5	.	.
SMILES	proKLK7 act	PLCg1 inh	PLC-beta3 inh	ADAM17 inh	ADAM10 inh	proKLK7 act conf	EDANS interfere	others
CCC1(C)Cc2ccccc2-c2nc(NCCCO)[nH]c(=O)c21 (stereo not given)	33*	i	i	i	i	-56	-58
O=C(Nc1ccccc1)c1cccc(N2C(=O)C3C4C=CC(C4)C3C2=O)c1 (stereo not given)	0	3	-5	-2	-6	.	.
COC1=CC(=O)c2nc(Cl)ccc2C1=O	92*	10*	4	1	-1	161*	161*
CCCc1cc(=O)n2nc(N3CCC(C(=O)Nc4c(F)c(F)c(F)c(F)c4F)CC3)sc2n1	0	4	0	-1	-2	.	.
COC(=O)c1cc(=O)c2cccc(OC)c2[nH]1	196*	i	i	-320	i	77*	77*
COCCN(CCOC)Cc1c(O)ccc2c3c(c(=O)oc12)CCC3	61*	i	i	i	i	70*	74*
COc1cc(NC(=O)c2ccco2)c(OC)cc1NC(=O)CCC(=O)Nc1cc(C)ccc1C	31*	-3	-8	-72	i	14*	-7	EDANS interf=i
COC(=O)[C@]12C[C@H](CC(=O)N3CCN(C(=O)C4CC4)CC3)C(=O)N(CCc3ccc(OC)c(OC)c3)C1=C[C@H](C1CCCC1)O[C@@H]2C	1	2	-4	-1	-2	.	.
O=C(COC(=O)c1cc(-c2ccccc2)nc2ccccc12)NC1CC1	-4	-30	-39	-81	-316	.	.
COC(=O)c1ccccc1NS(C)(=O)=O	0	2	-5	-4	1	.	.
Cn1c(C(=O)O)cc2c(=O)n3ccccc3nc21	58*	i	i	i	i	71*	79*
O=C(COC(=O)c1cc(Br)ccc1O)NNC(=O)c1ccc([N+](=O)[O-])cc1	26*	-6	-7	-5	-6	40*	38*
COc1ccc2oc3cc(NCCN(C)C)ccc3c(=O)c2c1	66*	i	i	i	i	80*	79*
O=C(NCc1nc2ccccc2[nH]1)C1=C[C@H](c2ccccc2)C[C@H](OCc2ccc(CO)cc2)O1	0	-9	-7	1	-1	.	.
COC(=O)CCC(=O)N1C2=NC3=C(C(=O)N(Cc4ccc5c(c4)OCO5)C3=O)C3N(C)c4ccccc4[C@]23C[C@H]1CO (stereo not given in full)	1	0	0	5	5	.	.
CC1CCCN(CCCNC(=O)c2cc3c(s2)-c2ccccc2OC3)C1 (stereo not given)	43*	i	i	i	i	63*	78*
